Assay outcomes (PubChem)
Only some compounds are listed: those with a hit (about 3% of all), similar ones and a draw of the others.
esBAF inh – blocks esBAF chromatin remodeling in mouse ES cells; AID 602393; hit rate 2% among 350,000; reporter increase, % at 12.5 µM; Bmi1-luciferase knock-in reporter, 24 h; 100% = twice the neutral-well signal; in the data active = activation above about 40%; inconclusive = no clear call, values can overlap the other calls;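 also: a rise in the Bmi1 reporter signal indicates esBAF inhibition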
Wnt act – Wnt/beta-catenin pathway activation; Wnt/beta-catenin reporter cell assay, activator, plate reader; activation, % at 9.35 µM; hit rate 1.2% among 300,000; AID 743398; in the data active = activation above about 30%, passing the limit was not always enough; inconclusive = no clear call, values can overlap the other calls
C2C12 statin – protects C2C12 myotubes from simvastatin toxicity | ATP luminescence, 48 h; scaled: DMSO 0, geranylgeraniol control 100 | rescue of ATP level, % at 7.49 µM | hit rate 0.78% among 330,000;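 active = mean ATP rescue above about 67%, or every replicate alone reaching that limit, limit read from the data, passing the limit was not always enough; inconclusive = no clear call, values can overlap the other calls; inactive = mean under the limit and some replicate under it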;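 also: myotubes were challenged with 10 µM simvastatin during compound exposure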
MITF act – activators of MITF-driven TRPM1 promoter activity in SK-MEL-5 cells | SK-MEL-5 TRPM1-promoter luciferase, 24 h; % of positive control, neutral wells = 0 | activation, % at 12.5 µM | hit rate 0.75% among 300,000 | AID 588334;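 active = mean activation of at least 80% with every replicate also reaching 80%; inconclusive = mean reaches 80% but some replicate falls short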
esBAF Ring1 qPCR – confirmation of esBAF inhibitors: Ring1 de-repression in mouse ESCs. 550 tested, under 10 active. AID 743176. shares compounds with esBAF inh. fold change at 33 µM. mouse ESC E14, Ring1 mRNA RT-qPCR fold change;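 active = Ring1 gene expression raised more than 2-fold over untreated cells in both replicates at either tested dose; inconclusive = only one replicate above 2-fold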;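 also: Ring1 transcript normalised to actin housekeeping signal by TaqMan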
Fgf4 repress – esBAF inhibition confirmed by Fgf4 repression; shares compounds with esBAF inh; mouse ESC E14, Fgf4 mRNA qPCR fold change; hits give low values; Fgf4 expression fold change at 33 µM; hit rate 4% among 550;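 active = Fgf4 expression under 0.8 fold of control in both repeat measurements at one or both tested doses; inconclusive = under 0.8 fold in just a single repeat measurement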;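 also: Fgf4 transcript normalised to actin in duplex TaqMan qPCR; cells exposed to compound for 24 h before lysis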
esBAF Bmi1 qPCR – confirmation of esBAF inhibitors: Bmi1 de-repression in mouse ESCs. shares compounds with esBAF inh. 550 tested, under 10 active. AID 743180. mouse ESE14 ES cells, Bmi1 mRNA qPCR fold; hits give high values. fold change at 33 µM;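 active = Bmi1 expression fold change above 6 at either tested concentration, seen in replicate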;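 also: higher fold means more Bmi1 de-repression and stronger esBAF inhibition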
A549 cytotox – kills or reduces viability of A549 cells; cell viability change % (negative = cytotoxic), % at 25 µM, hits read low; shares compounds with esBAF inh; 550 tested, under 10 active; A549 cytotoxicity, plate reader; call rule not given here
HepG2 tox SP – cytotoxicity in HepG2 cells; activity change, negative = inhibition, % at 25 µM; shares compounds with esBAF inh; plate reader; hits give low values; hit rate 4% among 550; AID 743189; in the data active = activity change below about -50%
HEK293 tox SP – cytotoxicity in HEK293 cells | shares compounds with esBAF inh | plate reader | activity change, negative = inhibition, % at 25 µM, hits read low | hit rate 3% among 550 | AID 743190; in the data active = activity change below about -38%, passing the limit was not always enough
Hits are given with their value.

How did O=C(Nc1nc2ccc(Cl)cc2s1)c1cccc(N2C(=O)CCC2=O)c1 do in these assays?
esBAF inh: 67; Wnt act: inconclusive; C2C12 statin: inactive; MITF act: inactive; esBAF Ring1 qPCR: inactive; Fgf4 repress: inactive; esBAF Bmi1 qPCR: inactive; A549 cytotox: inactive; HepG2 tox SP: inactive; HEK293 tox SP: inactive

How did COC(=O)c1c(-c2ccc(SC)cc2)sc2ccc(OC)cc12 do in these assays?
esBAF inh: 99; Wnt act: 58; C2C12 statin: inactive; MITF act: inactive; esBAF Ring1 qPCR: inactive; Fgf4 repress: inactive; esBAF Bmi1 qPCR: inactive; A549 cytotox: inactive; HepG2 tox SP: inactive; HEK293 tox SP: inactive

Results for O=C(NCC[C@@H]1CC[C@H](NS(=O)(=O)c2cccc(F)c2)[C@@H](CO)O1)Nc1cc(F)ccc1F ?
esBAF inh: inactive; C2C12 statin: inactive

What do the screens show for `c1ccc2oc(SCc3cn4ccccc4n3)nc2c1`?
Wnt act: inconclusive; MITF act: inactive

Results for O=C(Nc1nccs1)c1ccc(-c2ccccc2Cl)o1 ?
Wnt act: inconclusive; MITF act: inactive

Results for O=C(Nc1cccc(O)c1)c1ccc(Br)cc1 ?
esBAF inh: 57; C2C12 statin: inactive; MITF act: inactive; esBAF Ring1 qPCR: inactive; Fgf4 repress: inactive; esBAF Bmi1 qPCR: inactive; A549 cytotox: inactive; HepG2 tox SP: inactive; HEK293 tox SP: inactive

Results for CCC(=O)N[C@H]1CC[C@@H](CCNC(=O)Nc2ccc(C(F)(F)F)cc2)O[C@@H]1CO ?
esBAF inh: inactive; C2C12 statin: inactive

Results for COC(=O)N1CCCC(c2cc(C(=O)Nc3ccccc3Cl)no2)C1 (centres undefined) ?
esBAF inh: 73; Wnt act: inactive; C2C12 statin: inactive; esBAF Ring1 qPCR: inactive; Fgf4 repress: inactive; esBAF Bmi1 qPCR: inactive; A549 cytotox: inactive; HepG2 tox SP: inactive; HEK293 tox SP: inactive

What do the screens show for `CCCCc1nc2cc(C(=O)N3CCN(c4nc(C)cnc4C)CC3)ccc2o1`?
esBAF inh: 64; Wnt act: inactive; C2C12 statin: inactive; MITF act: inconclusive; esBAF Ring1 qPCR: inactive; Fgf4 repress: inactive; esBAF Bmi1 qPCR: inactive; A549 cytotox: inactive; HepG2 tox SP: inactive; HEK293 tox SP: inactive

How did Clc1ccc(OCc2nnc(-c3ccccc3Br)o2)cc1 do in these assays?
esBAF inh: inactive; C2C12 statin: inactive; MITF act: inactive

Results for CCN(CC)C(=O)OCc1c(-c2ccccc2)ncc2ccccc12 ?
esBAF inh: 106; Wnt act: inconclusive; C2C12 statin: inactive; MITF act: 102; esBAF Ring1 qPCR: inactive; Fgf4 repress: inconclusive; esBAF Bmi1 qPCR: inactive; A549 cytotox: inactive; HepG2 tox SP: inactive; HEK293 tox SP: inactive

Results for C[C@@H]1CN([C@H](C)CO)C(=O)c2cc(NC(=O)NC3CCCCC3)ccc2O[C@@H]1CN(C)C(=O)Nc1ccc2c(c1)OCO2 ?
esBAF inh: inactive; C2C12 statin: inactive

Results for Nc1cc(OCc2ccccc2)ccc1OCc1ccccc1 ?
esBAF inh: 83; Wnt act: inactive; C2C12 statin: inactive; MITF act: inactive; esBAF Ring1 qPCR: inactive; Fgf4 repress: inconclusive; esBAF Bmi1 qPCR: inactive; A549 cytotox: inactive; HepG2 tox SP: inactive; HEK293 tox SP: inactive

How did CNC[C@@H]1OCCCC[C@@H](C)Oc2ccc(NC(=O)Nc3ccc(C(F)(F)F)cc3)cc2C(=O)N([C@@H](C)CO)C[C@H]1C do in these assays?
esBAF inh: inactive; C2C12 statin: inactive

What do the screens show for `CCN(CC)S(=O)(=O)c1cccc(-c2cn3cc(C)ccc3n2)c1`?
esBAF inh: 65; C2C12 statin: inactive; MITF act: inactive; esBAF Ring1 qPCR: inactive; Fgf4 repress: 0.77; esBAF Bmi1 qPCR: inactive; A549 cytotox: inactive; HepG2 tox SP: inactive; HEK293 tox SP: inactive

Results for C[C@@H]1CN([C@H](C)CO)C(=O)c2cc(C#CC3CCCCC3)cnc2O[C@H]1CN(C)C(=O)NC1CCCC1 ?
esBAF inh: inactive; C2C12 statin: inactive

Results for Cc1ccc(C)c(N2CCN(C(=O)CCc3nc(-c4cccc(Cl)c4)no3)CC2)c1 ?
esBAF inh: 90; Wnt act: inactive; C2C12 statin: inactive; MITF act: inactive; esBAF Ring1 qPCR: inactive; Fgf4 repress: inactive; esBAF Bmi1 qPCR: inactive; A549 cytotox: inactive; HepG2 tox SP: inactive; HEK293 tox SP: inactive

What do the screens show for `Cc1c(Cl)cccc1NC(=O)c1cc(C2CC2)on1`?
esBAF inh: 67; Wnt act: inactive; C2C12 statin: inactive; MITF act: inactive; esBAF Ring1 qPCR: inactive; Fgf4 repress: inactive; esBAF Bmi1 qPCR: inactive; A549 cytotox: inactive; HepG2 tox SP: inactive; HEK293 tox SP: inactive

Results for O=C(Nc1ccccc1)c1cc(C2CCCN(C(=O)c3ccccc3)C2)on1 (centres undefined) ?
esBAF inh: 57; Wnt act: inactive; C2C12 statin: inactive; esBAF Ring1 qPCR: inactive; Fgf4 repress: inactive; esBAF Bmi1 qPCR: inactive; A549 cytotox: inactive; HepG2 tox SP: inactive; HEK293 tox SP: inactive

What do the screens show for `Clc1ccc(CSc2ncnc3c2ncn3C2CCCCO2)cc1` (centres undefined)?
esBAF inh: inactive; Wnt act: inactive; C2C12 statin: inactive; MITF act: inactive

How did Cc1cc(C)cc(N(CC(=O)Nc2ccc(-c3nc4ccc(C)cc4s3)cc2)S(C)(=O)=O)c1 do in these assays?
esBAF inh: 47; Wnt act: 39; C2C12 statin: inactive; MITF act: inactive; esBAF Ring1 qPCR: inactive; Fgf4 repress: inactive; esBAF Bmi1 qPCR: inactive; A549 cytotox: inactive; HepG2 tox SP: inactive; HEK293 tox SP: inactive

Results for CCN(CC)S(=O)(=O)c1cccc(NC(=O)c2cc3ccccc3o2)c1 ?
esBAF inh: inconclusive; Wnt act: inactive; C2C12 statin: inactive; MITF act: inactive

What do the screens show for `Fc1cc(Cl)cc2ccc(-c3ccccc3)nc12`?
esBAF inh: 56; Wnt act: inactive; C2C12 statin: inactive; esBAF Ring1 qPCR: inactive; Fgf4 repress: inactive; esBAF Bmi1 qPCR: inactive; A549 cytotox: inactive; HepG2 tox SP: inactive; HEK293 tox SP: inactive

Results for Fc1ccc2nc(-c3ccccc3)ccc2c1 ?
esBAF inh: 60; Wnt act: inactive; C2C12 statin: inactive; esBAF Ring1 qPCR: inactive; Fgf4 repress: inactive; esBAF Bmi1 qPCR: inactive; A549 cytotox: inactive; HepG2 tox SP: -58; HEK293 tox SP: inactive

Results for CO[C@@H]1CN(C)C(=O)c2ccc(NC(=O)c3cc(C)on3)cc2OC[C@H](C)N(C(=O)C2CC2)C[C@H]1C ?
esBAF inh: inactive; C2C12 statin: inactive
